Experimental data published in PubChem BioAssay AID488969 (Vanderbilt High Throughput Screening Facility, 2010).
The full ranking holds about 110,000 compounds; the median of “z-score” is about -0.1, and the highest 2% start at about 2. Shown is part of a subset that was picked to be rich in the highest values. The source made the active and inactive calls.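 How the source made its calls: active means z-score in the third read window above 3 or below -3; inactive means the rest.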

Each compound was assayed against Metabotropic glutamate receptor 8 (Rattus norvegicus) (UniProt P70579) (assay: rat mGluR8 modulators via GIRK flux, primary screen, cell-based, thallium flux, HTS (AID 488969)). Details: HEK293 rat mGluR8, GIRK (G protein-gated inwardly rectifying potassium channel) thallium flux, FluoZin2; at 10 µM; stronger effect = higher value; submaximal glutamate (EC20) added with thallium.
Sequence of Metabotropic glutamate receptor 8 (Rattus norvegicus) (P70579 whole entry, looked up): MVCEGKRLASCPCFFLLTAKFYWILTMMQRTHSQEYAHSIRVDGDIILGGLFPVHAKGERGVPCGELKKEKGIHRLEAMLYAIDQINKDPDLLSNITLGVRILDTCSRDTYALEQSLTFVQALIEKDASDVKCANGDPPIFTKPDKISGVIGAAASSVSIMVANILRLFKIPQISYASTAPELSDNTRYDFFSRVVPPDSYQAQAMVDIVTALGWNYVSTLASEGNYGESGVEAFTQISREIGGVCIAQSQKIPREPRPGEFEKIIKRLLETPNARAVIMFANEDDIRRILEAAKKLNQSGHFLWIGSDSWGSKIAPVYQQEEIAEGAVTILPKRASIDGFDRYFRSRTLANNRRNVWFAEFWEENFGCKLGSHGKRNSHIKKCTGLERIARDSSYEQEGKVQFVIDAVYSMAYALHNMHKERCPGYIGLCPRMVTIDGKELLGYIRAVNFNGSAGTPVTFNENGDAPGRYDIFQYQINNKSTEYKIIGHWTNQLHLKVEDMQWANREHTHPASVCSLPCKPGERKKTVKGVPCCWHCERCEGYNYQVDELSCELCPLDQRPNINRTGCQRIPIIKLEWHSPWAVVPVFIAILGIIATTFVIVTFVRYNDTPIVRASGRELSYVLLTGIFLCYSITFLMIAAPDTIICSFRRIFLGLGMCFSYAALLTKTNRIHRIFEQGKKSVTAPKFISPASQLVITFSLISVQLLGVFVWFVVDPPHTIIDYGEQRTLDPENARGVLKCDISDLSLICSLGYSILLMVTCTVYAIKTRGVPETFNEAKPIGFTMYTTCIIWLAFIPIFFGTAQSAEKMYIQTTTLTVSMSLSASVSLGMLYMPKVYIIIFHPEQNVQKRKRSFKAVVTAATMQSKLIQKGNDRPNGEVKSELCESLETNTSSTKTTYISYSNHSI
`O=C(N/N=C/C=C/c1ccccc1)c1cccc(Br)c1` was tested, and the z-score was 0.831. With `O=C(CSc1ccc(Cl)cc1)N1CCN(c2ncc(C(F)(F)F)cc2Cl)CC1` the z-score was -0.0561. For `CC(=O)N1c2ccccc2Oc2cc3ccccc3cc21`, the z-score was -0.261. For `O=C(Nc1ccccc1N1CCOCC1)c1ccccc1[N+](=O)[O-]`, the z-score was -0.093. In the case of `COc1cc2c(cc1NC(=O)Nc1ccccc1)oc1ccccc12`, the z-score was -0.0976. For `CC1=CC(C)(C)Nc2ccc(OC(=O)C(Cc3ccccc3)N3C(=O)c4ccccc4C3=O)cc21` (configuration not stated), the z-score was 1.05. `Cc1ccc(S(=O)(=O)N2CCCCC2)cc1NC(=O)COC(=O)C1CC2C=CC1C2` (configuration not stated) was tested, and the z-score was 2.38. In the case of `CC1CCc2nn(CC(=O)N3CCc4ccccc43)cc2C1` (configuration not stated), the z-score was 0.16. Compound `O=C(NNC(=S)NC(=O)c1cccs1)c1ccc(NC(=O)c2ccccc2)cc1` has a z-score of -0.0903. Work on `C=CCn1c(SCC(=O)c2ccc(Cl)s2)nc2ccccc2c1=O` yielded a z-score of -0.205. Compound `COc1ccc(NC(=O)c2ccco2)cc1NC(=O)c1ccc(C)cc1` has a z-score of -0.304. Work on `CCOC(=O)c1cnn2c1[nH]c(=O)c1ccccc12` yielded a z-score of 1.54. `CCNC(=O)C1CCCN1S(=O)(=O)c1ccc(OC)cc1` (configuration not stated) gave a z-score of 0.787. `O=c1oc2ccccc2c(Nc2cccc3ccccc23)c1[N+](=O)[O-]` showed a z-score of -0.861. With `COc1ccc(-c2nnc(NC(=O)c3cc(Cl)ccc3Cl)o2)cc1` the z-score was 1.02. `CNC(=S)N/N=C(\C)c1cccc([N+](=O)[O-])c1` showed a z-score of -0.339. With `CC(C)CC(=O)NCCCCc1ccccc1` the z-score was -0.29. `N=C(N)SCc1nc2ccccn2c1Br` showed a z-score of 0.308. In the case of `CCOC(=O)C(CCCCOc1cccc(CC)c1)C(=O)OCC`, the z-score was 3.18 (active). With `CCCCOc1nc(N)nc(-c2ccccc2)n1` the z-score was -0.634. Work on `C=CCN1CCN(C(c2ccc(Cl)cc2)c2nnnn2CCc2ccc(OC)c(OC)c2)CC1` (configuration not stated) yielded a z-score of 2.29. For `CCc1cccc(NC(=O)NC2CCCCC2)c1`, the z-score was 4.38 (active). Work on `Cc1ccccc1NC(=O)C1CCCN1S(=O)(=O)c1cccc2cccnc12` (configuration not stated) yielded a z-score of -0.0844. Compound `Cc1ccc(NC(=S)Nc2nc(CC(=O)Nc3ccccc3)cs2)cc1` has a z-score of 0.0541. In the case of `COc1ccc(C(C(=O)OCCN(C)C)c2ccccc2)cc1` (configuration not stated), the z-score was 0.325. For `CC1(C)Cc2nc(NCCN3CCOCC3)c(C#N)cc2CO1`, the z-score was 7.19 (active). Compound `O=C(CCCCCNc1nc(=S)[nH]c2ccccc12)NCCc1ccccc1` has a z-score of 0.302. `COCCCNCCCOc1ccc(C)cc1Br` was tested, and the z-score was -0.00352. Work on `c1ccc(-n2nnnc2-n2ccnc2)cc1` yielded a z-score of 0.463. Compound `CCOC(=O)c1ccc(NC(=O)CN2C(=O)CNC2=O)cc1` has a z-score of -0.263. Compound `COc1ccc(S(=O)(=O)NCCCCCC(=O)NCCCN2CCOCC2)cc1` has a z-score of 2.89. For `O=C(N[C@@H](Cc1ccccc1)c1nc2ccccc2[nH]1)c1cc([N+](=O)[O-])ccc1Cl`, the z-score was -0.361. `COCCNC(=O)c1ccc(C(=O)C(=O)c2ccccc2)cc1` gave a z-score of -0.189. With `O=C(CSc1ccsc1[N+](=O)[O-])N1CCN(c2ccccc2)CC1` the z-score was -0.247. `Oc1cnc2ccccc2c1CN1CCOCC1` gave a z-score of -0.0791. `COc1ccccc1OCC(=O)NNC(=S)NC(=O)c1ccco1` showed a z-score of 0.0517. `O=C(c1ccccc1NS(=O)(=O)c1cccs1)N1CCCC1` was tested, and the z-score was 0.676. In the case of `C=C(C)CNC(=S)N/N=C1\CCCCc2ccccc21`, the z-score was 3.15 (active). Compound `CCCNC(=O)C/C(C)=N/NC(=O)COc1ccc(C)cc1Br` has a z-score of -0.101. For `CCCOc1ccc(C(=O)Nc2cc(-c3nn4c(C)nnc4s3)ccc2C)cc1`, the z-score was -0.185. `Cc1sc2ncnc(SCc3ccco3)c2c1C` was tested, and the z-score was 3.43 (active). Work on `CCN(CC)S(=O)(=O)c1cc(Br)c(C)cc1OC` yielded a z-score of -0.159. In the case of `O=C1CC(c2ccco2)Sc2nc3ccccc3n21` (configuration not stated), the z-score was 3.22 (active). For `CC(=O)C1=C(O)C(=O)N(c2cccc(C(=O)O)c2)C1c1ccc(F)cc1` (configuration not stated), the z-score was -0.153. Work on `O=C(Cc1ccccc1F)Nc1ccc(Cl)nc1` yielded a z-score of 0.217. For `Cc1cccc(OCCCSc2nc3ccccc3[nH]2)c1`, the z-score was 0.357. With `O=c1c(-c2ccccc2)nc(-c2ccccc2)cn1O` the z-score was 2.86. Work on `CN1CCN(CCCNC(=O)c2ccc3c(c2)N(Cc2ccccc2)CCS3)CC1` yielded a z-score of 0.775. `COc1ccc(NC(=O)CC(c2ccc(F)cc2)c2ccc(OC)cc2)cc1` (configuration not stated) gave a z-score of -0.576. `CC(C)(C)C(=O)NC(=S)NCCc1ccccc1` gave a z-score of -0.0291. `O=C(Nc1cccnc1)c1cc(-c2ccccc2)on1` showed a z-score of -0.466. Work on `CCOC(=O)c1ccc2ncc(C(=O)OCC)c(NCCN(C)C)c2c1` yielded a z-score of -0.571. Compound `COc1cc(C)c(S(=O)(=O)Nc2ccc(CC(=O)O)cc2)cc1C` has a z-score of 2.01. Compound `Oc1[nH]c2ccccc2c1/C=N/c1nccs1` has a z-score of 2.09. Work on `O=[N+]([O-])c1cccc(/C=C/c2nc(C=Nc3ccc4ccccc4c3)c(O)o2)c1` yielded a z-score of -0.0456. In the case of `Cc1ccc(-n2[nH]c(C)c(C=Nc3ccc(S(=O)(=O)Nc4nc(C)cc(C)n4)cc3)c2=O)c(C)c1`, the z-score was -0.0925. In the case of `O=C(CN(Cc1ccccc1)C1=NCCS1)c1ccccc1`, the z-score was -0.754. Compound `CCc1ccc2oc(-c3cccc(N)c3)nc2c1` has a z-score of -0.135. Compound `COc1ccc2c(CC(=O)NC3CCCc4ccccc43)coc2c1` (configuration not stated) has a z-score of -0.484. `CCOC(=O)N1CCN(C(=O)CSc2ncccn2)CC1` gave a z-score of 0.107. Work on `CC(=O)N1CCN(S(=O)(=O)c2ccc(S(=O)(=O)NC3CC3)cc2)CC1` yielded a z-score of 2.05. For `CN(C(=S)Nc1ccc(SC(F)F)cc1)c1ccc(O)cc1`, the z-score was 0.142. `COCCN(C(=O)Nc1ccccc1)c1ccccc1` gave a z-score of -0.157. In the case of `COc1ccc(CCn2nnnc2C(c2ccc(C)cc2)N2CCN(C)CC2)cc1OC` (configuration not stated), the z-score was 0.0408. For `Cc1cccc(C)c1NC1=NC(=S)N(c2ccccc2)C12CCOC(C)(C)C2` (configuration not stated), the z-score was 0.847. In the case of `O=C(O/N=C/c1ccc2c(c1)OCO2)c1ccccc1Cl`, the z-score was 0.0816. `Cc1ccccc1-c1nc(CN2CCC(C(=O)NCCCN3CC(C)CC(C)C3)CC2)c(C)o1` (configuration not stated) was tested, and the z-score was 2.43. Compound `CC/C(=N\NC(=O)c1csc(C)c1C)c1cccs1` has a z-score of 1.32. `COC(=O)Cc1ccc(NC(=O)c2cccs2)cc1` gave a z-score of 0.153. With `S=C(Nc1cccc(Cl)c1)Nc1ccccc1Oc1ccccc1` the z-score was 15.4 (active). `CN(C)S(=O)(=O)c1cccc(NC(=O)COC(=O)CCC(=O)c2ccc(F)cc2)c1` was tested, and the z-score was -0.326. Compound `CC(C(=O)Nc1ccc(F)c(F)c1F)N(C)CC(=O)Nc1ccccc1Br` (configuration not stated) has a z-score of -0.465. `Cc1cc(Cl)ccc1OCC(=O)Nc1ccccc1N1CCOCC1` showed a z-score of 2.81. Compound `CCOC(=O)c1c(C)[nH]c(C(=O)COC(=O)c2ccccc2NC(=O)c2ccco2)c1C` has a z-score of -0.00749. Compound `COc1cccc(CNCc2ccc(SC)cc2)c1OC` has a z-score of -0.19. In the case of `Cc1c(Cl)cccc1NC(=S)NCc1cccn1C`, the z-score was 0.262. With `Cc1nn(C(=O)c2nn(C)cc2Cl)c(C)c1Br` the z-score was 0.0765. Work on `COc1ccc(-n2c(SCC(=O)Nc3ccc(C(=O)O)cc3)nnc2-c2cccs2)cc1` yielded a z-score of 0.0972. With `O=C(CSc1nc(-c2ccccc2)cc(C(F)(F)F)n1)NCCN1CCOCC1` the z-score was 2.92. With `Cc1nn(-c2ccccc2)c(Cl)c1/C=N/NC(=O)C1COc2ccccc2O1` (configuration not stated) the z-score was -0.169. For `COc1ccc(C(=O)N2CCN(C3CCCCC3)CC2)c(OC)c1`, the z-score was -0.579. For `Cc1nc(-c2ccccc2)sc1C(=O)CSc1ccc(Br)cc1`, the z-score was -0.108. `Fc1cccc2sc(Nc3nc4cc5c(cc4s3)OCCO5)nc12` gave a z-score of 2.25. `COc1ccc(COC(=O)Nc2cc3c(C(F)(F)F)nn(C)c3s2)cc1` gave a z-score of -0.456. `CCc1ccc(/C=C/C(=O)C2C(=O)c3ccccc3C2=O)cc1` was tested, and the z-score was 3.92 (active). `Nc1nc(CSC(=S)N2CCN(c3ccccc3)CC2)nc(Nc2ccccc2)n1` was tested, and the z-score was 0.00399. With `COc1ccc(NC(=O)CCC(=O)N/N=C/c2ccc([N+](=O)[O-])s2)cc1` the z-score was -0.189. `CCc1cccc(OCC(=O)Nc2ccc(S(=O)(=O)Nc3onc(C)c3C)cc2)c1` gave a z-score of -0.0589. Work on `CCOC(=O)c1cc(-c2ccccc2)sc1NC(=O)c1ccc(OC)cc1` yielded a z-score of -0.199. In the case of `Cc1ccc(NC(=O)c2nccnc2C(=O)O)cc1C`, the z-score was -0.208. With `COc1ccc2c(C)cc(=O)[nH]c2c1` the z-score was -0.159. `O=C(NCc1ccccn1)C1CCN(Cc2cnn(-c3ccccc3)c2-n2cccc2)CC1` was tested, and the z-score was -0.0285. With `COc1ccc(C(=O)NC(=S)N2CCCCC2)cc1` the z-score was 3.44 (active). `CCc1cc(-c2n[nH]c(=S)n2-c2cccc(C)c2)cs1` showed a z-score of 0.65. Compound `COc1ccc(C(=O)NC(=S)Nc2ccc3c(c2)Cc2ccccc2-3)cc1` has a z-score of 0.991. Compound `C/C(=N\OC(=O)c1ccc(Cl)cc1)c1nccs1` has a z-score of -0.0963. With `Cc1cc(NC(=O)CSc2nc(C(C)C)nc3sc4c(c23)CCCC4)no1` the z-score was -0.493. For `COC(=O)c1ccccc1NC(=O)C1CC(=O)N(c2ccc(F)cc2)C1` (configuration not stated), the z-score was 2.15. With `CCCc1nc(NCC2CCCO2)c2nnn(Cc3ccccc3)c2n1` (configuration not stated) the z-score was -0.932. In the case of `Cc1ccc2occ(-c3nn[nH]n3)c(=O)c2c1`, the z-score was 0.366. `CC(=O)Nc1cc2c(cc1NC(=O)Cn1nc(-c3ccccc3F)ccc1=O)OCCO2` showed a z-score of -0.0689. `CCOC(=O)c1ccccc1NC(=O)c1cccc(F)c1` showed a z-score of 0.0409. In the case of `Cc1cccc(NC(=S)N/N=C2/CCCCc3ccccc32)c1`, the z-score was 0.797. For `CC1CCN(C(=O)C2CCN(S(=O)(=O)c3cccnc3)CC2)CC1`, the z-score was 2.03. In the case of `O=C(CSc1nccc2ccccc12)N1CCN(c2ccccn2)CC1`, the z-score was -1.6. In the case of `Cc1cc(C(=O)NCC(=O)OCC(=O)N(C)C2CCCCC2)ccc1[N+](=O)[O-]`, the z-score was 0.828. Compound `CC1CC(Nc2cccc(O)c2)=CC(=O)O1` (configuration not stated) has a z-score of -0.0768. For `O=C(Cc1csc(-c2ccccc2)n1)NCc1ccc(F)cc1`, the z-score was -0.252. For `COc1ccc(C(=O)Nc2cc(OC)c(NC(=O)c3ccco3)cc2OC)cc1`, the z-score was -0.196. `CCOC(=O)c1c(CN2CCOCC2)n(-c2ccccc2)c2cc(Br)c(O)c(CN(C)C)c12` gave a z-score of -0.781. In the case of `S=C1CCSc2ccc(Cl)cc2N1`, the z-score was 9.14 (active). `Cc1ccc(-c2nc3cnccn3c2Nc2c(C)cccc2C)o1` showed a z-score of -0.399.
